High-throughput results (PubChem)
HT1080NT lethal – qHTS for induction of synthetic lethality in tumor cells producing 2HG: qHTS for the HT-1080-NT fibrosarcoma cell line; HT-1080-NT fibrosarcoma viability, CellTiter-Glo ATP luminescence, 48 h; Potency, µM (series often up to 46.1 µM), for inactives: at the top dose activity, negative = less viability, actives largely listed as cytotoxic; 360,000 tested, 1.6% active;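 also: NT is the 2HG producing partner of a matched IDH1 knockdown line; 0% = DMSO-treated cells and -100% = media-only wells without cells; nearly all actives have a fitted effect of over 55% in size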
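HT-1080-NT; 750 cells/well; 5% FBS RPMI; 48 h compound, 37 degrees C; CellTiter-Glo luminescence; curve fitting and curve-class assignment.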
HT1080 IDH1KD tx – qHTS for induction of synthetic lethality in tumor cells producing 2HG: qHTS for the HT-1080-IDH1KD cell line | HT-1080 IDH1 knockdown viability, ATP luminescence, 48 h | Potency, µM (titrated, usually from 46.1 µM), for inactives: top-dose activity, negative = toxicity, usual class: cytotoxic | 360,000 tested, 2% active;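 also: 0% = DMSO wells and -100% = cell-free medium wells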
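IDH1KD HT-1080 cells, 750/well, RPMI + 5% FBS; compound pinned after 2 h settling; 48 h, 37 °C; CellTiter-Glo luminescence; % activity normalised to DMSO and no-cell wells; curves fitted, classed by r2 and efficacy.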
KB-V1 cytotox – qHTS assay for MDR1-selective chemotherapeutics: Primary screen using the drug-selected MDR subline cells KB-V1; KB-V1 MDR cells viability, CellTiter-Glo, 72 h; Potency, µM (series often up to 46.1 µM), actives largely listed as cytotoxic; 400,000 tested, 3.4% active; AID 1347076, 2019; also: % is scaled to controls: 0 for no effect and ±100 for the full control effect; nearly all actives have a fitted effect of over 60% in size
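KB-V1 cells (P-gp-expressing MDR subline of KB-3-1) in phenol-red-free DMEM with 10% FBS were exposed to library compounds over a concentration series for 72 h at 37 degrees C. Viability read by CellTiter-Glo luminescence; concentration-effect curves fitted after normalization.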
S2 tox – Viability Counterscreen for Primary qHTS for Inhibitors of ATXN expression | AID 651635, 2014 | Potency, µM (doses to about 56.7 µM), usual class: cytotoxic | 400,000 tested, 0.49% active | S2 cells (HEK-293 line with an ATXN2-luciferase reporter) viability, CellTiter-Fluor protease fluorescence, 24 h; also: nearly all actives have a fitted effect of over 40% in size
KB-3-1 cytotox – qHTS assay for MDR1-selective chemotherapeutics: Primary screen using the parental adenocarcinoma cell KB-3-1 | KB-3-1 viability, CellTiter-Glo ATP luminescence, 72 h | Potency, µM (series often up to 46.1 µM), hits mostly cytotoxic | 400,000 tested, 1.4% active; also: % is scaled to controls: 0 for no effect and ±100 for the full control effect; nearly all actives have a fitted effect of over 60% in size
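KB-3-1 parental drug-naive adenocarcinoma cells in DMEM/10% FBS, incubated 72 h at 37 C with pin-transferred compounds across a concentration series. Viability by CellTiter-Glo luminescence; concentration-response curves fitted after normalization.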
ATXN2 expr inh – Primary qHTS for Inhibitors of ATXN expression. HEK-293 ATXN2-luciferase reporter, luminescence, 24 h. Potency, µM (top dose mostly 57 µM), for inactives: at the highest dose activity change, negative = inhibition, actives largely listed as inhibitors. 360,000 tested, 0.72% active; also: % is scaled to controls: 0 for no effect and ±100 for the full control effect; nearly all actives have a fitted effect of over 55% in size
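ATXN2-luciferase reporter cells (luciferase flanked by upstream and downstream ATXN2 gene portions) were treated 24 h at 37 °C with compounds at up to 57 uM. SteadyGlo luminescence gave expression; GF-AFC fluorescence gave viability.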
Active calls of the source: *; ! = a repeat was not active; [ ] = another dose, or the depositor's remark. Rows were chosen to be rich in hits. Some 6.2% of all compounds tested hit in one or more screens of this group. Calls follow the shape of the dose curve; as a rule, active = well fitted curve in the direction sought with a large enough effect; inconclusive = small, poorly fitted or top-dose-only effect, or another doubt; inactive = no such curve, though single readings can be large; an effect the other way counts as inactive or inconclusive. Potency is read from the fitted curve at half-maximal effect.

COc1ccccc1Cc1c(C2CCCCC2)nc2ccc(C)cn12 was read as HT1080NT lethal 13µM*, HT1080 IDH1KD tx inconclusive, KB-V1 cytotox inactive, KB-3-1 cytotox inactive and ATXN2 expr inh inconclusive.
Screening Cc1cc(F)ccc1NC(=O)CCCN(C)S(=O)(=O)c1ccc(F)cc1 returned HT1080NT lethal 12%, HT1080 IDH1KD tx 12%, KB-V1 cytotox inconclusive, S2 tox inactive, KB-3-1 cytotox inactive and ATXN2 expr inh -13%.
CC(C)c1ccc(S(=O)(=O)N2CCC(C(=O)N3CCN(c4cccc(Cl)c4)CC3)CC2)cc1 was read as HT1080NT lethal -14%, HT1080 IDH1KD tx -14%, KB-V1 cytotox inactive, S2 tox inactive, KB-3-1 cytotox inactive and ATXN2 expr inh -12%.
`CCCc1nc2ccc(Cl)cn2c1Cc1ccccc1OC` gave HT1080NT lethal inconclusive, HT1080 IDH1KD tx inconclusive, KB-V1 cytotox inactive, S2 tox inconclusive, KB-3-1 cytotox inconclusive and ATXN2 expr inh inconclusive.
For CCN(Cc1ccccc1)S(=O)(=O)c1nc2nc(C)c(C)c(C)n2n1 the results were HT1080NT lethal 0%, HT1080 IDH1KD tx 1%, KB-V1 cytotox 18µM*, S2 tox inactive, KB-3-1 cytotox inactive and ATXN2 expr inh 0%.
Screening O=C(Nc1ccc2c(c1)nc1n2CCSC1)c1ccccc1 returned HT1080NT lethal -1%, HT1080 IDH1KD tx 1%, KB-V1 cytotox 13µM*, S2 tox inactive, KB-3-1 cytotox inconclusive and ATXN2 expr inh inconclusive.
Cn1c(SCc2cccc([N+](=O)[O-])c2)nc2c(c1=O)SCC2 was read as HT1080NT lethal -21%, HT1080 IDH1KD tx inconclusive, KB-V1 cytotox 4.1µM*, S2 tox inconclusive, KB-3-1 cytotox inconclusive and ATXN2 expr inh -9%[11.3 µM].
`O=C1C=CC(=O)N1c1ccccc1N1C(=O)C=CC1=O` gave HT1080NT lethal 6.5µM*, HT1080 IDH1KD tx 5.8µM*, KB-V1 cytotox 26µM*, S2 tox 35µM*, KB-3-1 cytotox inconclusive and ATXN2 expr inh inconclusive.
`COc1ccccc1N1CCN(c2ccc(=O)n(CC(=O)NCc3ccc(F)cc3)n2)CC1` gave KB-V1 cytotox inactive, S2 tox inactive, KB-3-1 cytotox inactive and ATXN2 expr inh -11%.
Screening Cc1cc(Cl)ccc1OCC(=O)Nc1cccc(-c2nc3ccccc3o2)c1 returned KB-V1 cytotox inactive and KB-3-1 cytotox inactive.
Cc1nc2cc(NC(=O)[C@@H]3C[C@@H](Sc4ccccn4)CN3C3CCCCCC3)ccc2s1 was read as S2 tox inactive.
COc1ccc(C2=C(N3CCN(c4cccc(C)c4)C(C)C3)c3ccccc3C2=O)cc1 (centres undefined) was read as KB-V1 cytotox inconclusive, S2 tox inconclusive, KB-3-1 cytotox inactive and ATXN2 expr inh -21%.
For CCOC(=O)CN(C(=O)COc1nc(-c2ccccc2)cc(C)c1C#N)c1ccccc1C the results were HT1080NT lethal 0%, HT1080 IDH1KD tx 21%, KB-V1 cytotox inactive, S2 tox inconclusive and KB-3-1 cytotox 3.7µM*.
Screening CCOC(=O)c1ccccc1NC(=O)Cn1nnc2sc3c(c2c1=O)CCCC3 returned KB-V1 cytotox inactive, S2 tox inactive, KB-3-1 cytotox inactive and ATXN2 expr inh -1%.
COc1cccc(NC(=O)CC2SC(=Nc3ccccc3)NC2=O)c1 (centres undefined) was read as HT1080NT lethal 3%, HT1080 IDH1KD tx 2%, KB-V1 cytotox 16µM*, S2 tox inconclusive, KB-3-1 cytotox inactive and ATXN2 expr inh 2%.
`Cc1ccccc1N1CCN(S(=O)(=O)c2ccccc2)CC1` gave HT1080NT lethal 1%, HT1080 IDH1KD tx -5%, KB-V1 cytotox 21µM*!, S2 tox inactive, KB-3-1 cytotox inconclusive and ATXN2 expr inh -2%.
Screening COc1cc(C(C[N+](=O)[O-])c2c(C)cc3ccccn23)ccc1O (centres undefined) returned HT1080NT lethal inconclusive, HT1080 IDH1KD tx 9.2µM*, KB-V1 cytotox inconclusive, S2 tox inconclusive, KB-3-1 cytotox inconclusive and ATXN2 expr inh -13%.
COc1ccc(NS(=O)(=O)c2ccc(N3CCOCC3)c(NC(=O)C(C)C)c2)cc1 was read as HT1080NT lethal -11%, HT1080 IDH1KD tx -9%, KB-V1 cytotox 18µM*, S2 tox inactive, KB-3-1 cytotox inconclusive and ATXN2 expr inh -22%.
`Cc1ccc(CC(=O)Nc2ncc([N+](=O)[O-])s2)cc1` gave HT1080NT lethal -10%, HT1080 IDH1KD tx -5%, KB-V1 cytotox inactive, S2 tox inconclusive and KB-3-1 cytotox inconclusive.
`COC(=O)C1C(c2ccccc2)C(C(=O)OCc2ccco2)C1c1ccccc1` (centres undefined) gave HT1080NT lethal 7%, HT1080 IDH1KD tx -23%, KB-V1 cytotox 13µM*, S2 tox inactive, KB-3-1 cytotox inconclusive and ATXN2 expr inh -15%.
Screening COc1ccc(-c2ccnc(SCC(=O)c3ccc(OC)c(OC)c3)n2)cc1 returned HT1080NT lethal 7%, HT1080 IDH1KD tx 0%, KB-V1 cytotox 16µM*, S2 tox inactive, KB-3-1 cytotox inactive and ATXN2 expr inh -11%.
Screening Cc1c(Cl)ccc2sc(N3CCN(C(=O)CS(=O)(=O)c4ccccc4)CC3)nc12 returned KB-V1 cytotox inactive, S2 tox inconclusive, KB-3-1 cytotox inactive and ATXN2 expr inh 20µM*.
`CN(C)CCNc1ncnc2c1sc1nc(N3CCCC3)c3c(c12)CC(C)(C)OC3` gave HT1080NT lethal inconclusive, HT1080 IDH1KD tx 21µM*, KB-V1 cytotox inconclusive, S2 tox inconclusive, KB-3-1 cytotox inactive and ATXN2 expr inh inconclusive.
Screening CC(=O)c1c(C)[nH]c(C(=O)CSc2ncnc3sc(-c4ccccc4)cc23)c1C returned HT1080NT lethal 0%, HT1080 IDH1KD tx inconclusive, KB-V1 cytotox 7.3µM*, S2 tox inconclusive, KB-3-1 cytotox inactive and ATXN2 expr inh -29%.
`CC(=O)c1ccc(Nc2c3c(nc4ccccc24)CCCC3)cc1` gave HT1080NT lethal inconclusive, HT1080 IDH1KD tx inconclusive, KB-V1 cytotox inactive, S2 tox inconclusive and KB-3-1 cytotox inconclusive.
O=C(O)c1cccc(NC2=C(n3nnc4ccccc43)C(=O)c3ccccc3C2=O)c1 was read as HT1080NT lethal -23%, HT1080 IDH1KD tx -11%, KB-V1 cytotox inactive, S2 tox inconclusive and KB-3-1 cytotox inactive.
CCc1nc(SCC(=O)N2CC(=O)Nc3ccccc32)c2c(C)c(C)sc2n1 was read as HT1080NT lethal 2%, HT1080 IDH1KD tx 8%, KB-V1 cytotox inactive, S2 tox inactive, KB-3-1 cytotox inactive and ATXN2 expr inh -13%.
`COc1ccccc1CNC(=O)c1cc2sccc2n1Cc1ccc(Cl)cc1` gave KB-V1 cytotox inactive, S2 tox inactive, KB-3-1 cytotox inactive and ATXN2 expr inh -1%.
